MEKK3 PB1 HTS: MEKK3-MEK5 PB1 interaction, increase or decrease | Q99759 | bead-based flow cytometry, Alexa488-MEK5 binding to MEKK3; actives lie on both sides; 0 = blocked by unlabeled MEK5, 100 = vehicle | binding response (% of control), % at 10 µM | actives 1.4% (n = 290,000) | AID 1529;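 active means binding response more than 3 SD above or below the average of its plate-row segment, actives on both sides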;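 further: Alexa488 bead fluorescence after subtracting the streptavidin-only scavenger bead signal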
PREPL inh: inhibits the human prolyl oligopeptidase-like enzyme. Q4J6C6. recombinant PREPL, fluorescence polarization activity-based probe. inhibition, % at 5.96 µM. actives 0.68% (n = 320,000). AID 2751; in the data active means inhibition above about 43%
ATG4B inh: blocks human ATG4B protease cleavage of LC3 substrate. Q9Y4P1. ATG4B cleavage of LC3-PLA2, NBD-HPC fluorescence, 1 h. inhibition, % at 8.33 µM. actives 0.51% (n = 340,000). AID 504462; in the data active means inhibition above about 40%
Target sequence (Q9Y4P1 whole entry, looked up): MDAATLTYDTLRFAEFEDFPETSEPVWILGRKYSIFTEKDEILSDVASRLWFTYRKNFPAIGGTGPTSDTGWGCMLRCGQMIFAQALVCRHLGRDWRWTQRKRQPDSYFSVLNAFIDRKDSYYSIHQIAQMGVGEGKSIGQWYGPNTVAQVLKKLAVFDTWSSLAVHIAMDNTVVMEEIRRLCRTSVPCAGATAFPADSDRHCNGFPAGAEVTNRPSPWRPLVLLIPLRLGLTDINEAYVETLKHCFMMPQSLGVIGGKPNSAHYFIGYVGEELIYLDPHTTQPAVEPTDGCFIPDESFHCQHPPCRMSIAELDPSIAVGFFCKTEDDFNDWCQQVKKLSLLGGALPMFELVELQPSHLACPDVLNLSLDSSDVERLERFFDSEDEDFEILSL
MEKK2 mut-MEK5: signal of MEK5 binding to mutant human MEKK2 PB1 domain. bead flow cytometry, Alexa488-MEK5 binding to MEKK2 mutant. percent response, % at 10 µM. actives 0.35% (n = 290,000); in the data active means percent response above about 24%, passing the limit was not always enough
MEKK2 WT-MEK5: raises or lowers MEK5 binding to wildtype human MEKK2 PB1 domain; Q9Y2U5; actives 1.1% (n = 290,000); AID 1531; binding response (% of control), % at 10 µM; bead flow cytometry, Alexa488-MEK5 binding to MEKK2 WT; actives lie on both sides; in the data active means binding response below about 67% or above about 130%
UBC13 inh: inhibitors of human UBC13 polyubiquitin chain formation. TR-FRET. inhibition, % at 20 µM. actives 0.47% (n = 330,000); in the data active means inhibition above about 45%, passing the limit was not always enough
Target sequence (P61088 whole entry, looked up): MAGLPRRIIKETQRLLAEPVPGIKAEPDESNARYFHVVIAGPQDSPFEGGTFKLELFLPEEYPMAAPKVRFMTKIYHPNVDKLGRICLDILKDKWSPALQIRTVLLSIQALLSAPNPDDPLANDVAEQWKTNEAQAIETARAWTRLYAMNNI
MEKK2wt confirm: raises or lowers MEK5 binding to wildtype human MEKK2, retest | shares compounds with MEKK3 PB1 HTS | bead flow cytometry, Alexa488-MEK5 binding to MEKK2 WT; actives lie on both sides | binding response (% of control), % at 10 µM | actives 2.4% (n = 5,900); in the data active means binding response below about 16% or above about 210%; inactive means in between
MEKK2mut-MEK5: signal of MEK5 binding to mutant human MEKK2, retest. shares compounds with MEKK3 PB1 HTS. bead flow cytometry, Alexa488-MEK5 binding to MEKK2 mutant. percent response, % at 10 µM. actives 2% (n = 5,900); in the data active means percent response mostly above about 71%, no sharp cut-off; inactive means mostly below about 38%;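 further: higher means compound restores mutant binding toward wildtype level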
MEKK3-MEK5 inh: MEKK3-MEK5 PB1 inhibition, single concentration confirmation; shares compounds with MEKK3 PB1 HTS; bead flow cytometry, Alexa488-MEK5 binding to MEKK3; stronger effect = lower value; binding response (% of control), % at 10 µM; actives 1.8% (n = 5,900);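 active means binding response below 72% of control, or above a set upper limit, though filed actives all read lower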
Of the large screens only hits and unclear results are named; the others gave an inactive call (follow-up assays come after a bar, where shown); [ ] = another dose, or the depositor's remark. An excerpt weighted towards active compounds, which were near 3.1% of everything screened.

CCN1CCN(c2ccc(NC(=O)CCc3c(C)nc4c(-c5ccc(F)cc5)c(C)nn4c3C)cc2)CC1	MEKK2 WT-MEK5 146 | MEKK2wt confirm inactive | MEKK2mut-MEK5 inactive | MEKK3-MEK5 inh inactive
Cc1[nH]n(-c2cccc3ccccc23)c(=O)c1/C=N/NC(=O)c1cccc([N+](=O)[O-])c1	MEKK3 PB1 HTS 61[inhibitor] | MEKK2wt confirm inactive | MEKK2mut-MEK5 inactive | MEKK3-MEK5 inh inactive
COc1ccc(NC(=O)Cc2c(SC)c3ccccc3n2Cc2ccccc2)cc1	MEKK3 PB1 HTS 160 | MEKK2wt confirm inactive | MEKK2mut-MEK5 inactive | MEKK3-MEK5 inh inactive
CCN1CCN(c2ccc(S(=O)(=O)N3CCCCC3)cc2NC(=O)COc2ccc(F)cc2Cl)CC1	MEKK2 WT-MEK5 139 | MEKK2wt confirm inactive | MEKK2mut-MEK5 inactive | MEKK3-MEK5 inh inactive
CC12CC3CC(C)(C1)CC(Nc1nc(N4CCOCC4)nc4ccccc14)(C3)C2	MEKK2 WT-MEK5 151 | MEKK2wt confirm inactive | MEKK2mut-MEK5 inactive | MEKK3-MEK5 inh inactive
Cc1noc(C)c1S(=O)(=O)Nc1ccc(C(=O)NC2CCCCC2)cc1	MEKK3 PB1 HTS 20[inhibitor], MEKK2 WT-MEK5 33[inhibitor] | MEKK2wt confirm inactive | MEKK2mut-MEK5 inactive | MEKK3-MEK5 inh inactive
COc1cccc(C(=O)N/N=c2\sc3ccccc3n2C)c1	none
CCC(c1nnnn1Cc1cccs1)N1CCN(C(=O)c2ccco2)CC1 (stereo not given)	MEKK3 PB1 HTS 0.0[inhibitor], MEKK2 WT-MEK5 -1.0[inhibitor] | MEKK2wt confirm inactive | MEKK2mut-MEK5 inactive | MEKK3-MEK5 inh inactive
N#Cc1ccc(-c2csc(NC(=O)c3cc(-c4cccs4)nc4ccccc34)n2)cc1	MEKK3 PB1 HTS 63[inhibitor], MEKK2 WT-MEK5 38[inhibitor] | MEKK2wt confirm inactive | MEKK2mut-MEK5 inactive | MEKK3-MEK5 inh inactive
Cn1c(=O)[nH]c(=O)c2[nH]c(N(Cc3ccccc3)Cc3ccccc3)nc21	MEKK3 PB1 HTS 122 | MEKK2wt confirm inactive | MEKK2mut-MEK5 inactive | MEKK3-MEK5 inh inactive
COc1ccc(-c2cn(Cc3ccc4ccccc4c3)nn2)cc1	none
Cc1cn(CCC(=O)Nc2ccccc2N2CCOCC2)c2ccccc12	none
Fc1ccccc1OCCCCCCN1CCCC1	MEKK2 WT-MEK5 141 | MEKK2wt confirm inactive | MEKK2mut-MEK5 inactive | MEKK3-MEK5 inh inactive
COc1nc(=O)n(C2CCCO2)cc1C (stereo not given)	none (no result: MEKK3 PB1 HTS, PREPL inh, MEKK2 mut-MEK5, MEKK2 WT-MEK5, UBC13 inh)
COc1ccccc1N1CCN(C(=O)Nc2cccc(Cl)c2)CC1	none
CCOc1ccccc1N1CCN(C(=O)C2CSC3(C)CCC(=O)N23)CC1 (stereo not given)	none (no result: MEKK3 PB1 HTS, MEKK2 mut-MEK5, MEKK2 WT-MEK5)
CC(C)(C)NC(=S)Nc1ccc(Br)cc1	none
Cc1ccccc1-c1nn[nH]n1	none
C=CC[n+]1c(-c2ccc(Cl)cc2Cl)csc1Nc1c(C)n(C)n(-c2ccccc2)c1=O	none
CCc1nccn1S(=O)(=O)c1ccccc1[N+](=O)[O-]	none
O=C(CCSCc1ccccc1Cl)NC1CCCC1	MEKK3 PB1 HTS 2.0[inhibitor], MEKK2 WT-MEK5 2.0[inhibitor] | MEKK2wt confirm inactive | MEKK2mut-MEK5 inactive | MEKK3-MEK5 inh inactive
COc1ccc(CCNC(=O)CSc2ccc(-c3ccccc3)nn2)cc1	MEKK3 PB1 HTS 131 (no result: ATG4B inh) | MEKK2wt confirm inactive | MEKK2mut-MEK5 inactive | MEKK3-MEK5 inh inactive
CCN(CC)C(=O)CSc1nnc(-c2ccc(O)cc2)n1CC1CCCO1 (stereo not given)	MEKK3 PB1 HTS 136 | MEKK2wt confirm inactive | MEKK2mut-MEK5 inactive | MEKK3-MEK5 inh inactive
[O-]/C(=C(\C(=S)NCCN1CCOCC1)[n+]1ccccc1)c1ccc(Cl)s1	none
Cc1nc(N2CCN(Cc3ccccc3)CC2)c(C#N)c2c1COC(C)(C)C2	MEKK3 PB1 HTS 79[inhibitor] | MEKK2wt confirm inactive | MEKK2mut-MEK5 inactive | MEKK3-MEK5 inh inactive
NC(=O)COC(=O)c1oc2ccccc2c1CSc1ccc(Cl)cc1	MEKK3 PB1 HTS 157 | MEKK2wt confirm inactive | MEKK2mut-MEK5 inactive | MEKK3-MEK5 inh inactive
COc1ccccc1NC(=O)c1ccc2c(c1)nnn2C	none
CCOC(=O)[C@H]1[C@H]2COc3ccc(OC)cc3[C@@H]2N2C(=O)c3cc(OC)c(OC)cc3NC(=O)[C@@]12C	none (no result: MEKK3 PB1 HTS, MEKK2 mut-MEK5, MEKK2 WT-MEK5)
COC(=O)c1c(NC(=O)COc2ccc(Cl)cc2)sc2c1CC(C)(C)NC2(C)C	MEKK2 mut-MEK5 49, MEKK2 WT-MEK5 186 | MEKK2wt confirm inactive | MEKK2mut-MEK5 inactive | MEKK3-MEK5 inh inactive
Oc1ccc(/C=N/Nc2ccnc3cc(Cl)ccc23)c(O)c1O	none
Cc1cc(C(=O)c2cnc(/N=C/N(C)C)s2)cc(C)c1O	MEKK3 PB1 HTS 0.0[inhibitor], MEKK2 WT-MEK5 0.0[inhibitor] | MEKK2wt confirm inactive | MEKK2mut-MEK5 inactive | MEKK3-MEK5 inh inactive
CCc1ccc(NC(=O)/C(C#N)=C/c2cn(CC(=O)O)c3ccccc23)cc1	none
CC(C)(C)c1ccc(/C=C/C(=O)N2CCOCC2)cc1	MEKK3 PB1 HTS 134 | MEKK2wt confirm inactive | MEKK2mut-MEK5 inactive | MEKK3-MEK5 inh inactive
Cc1nc(NC(=O)c2ccccc2)sc1-c1csc(Nc2cccc(F)c2)n1	none (no result: ATG4B inh)
CN1/C(=C\C=C2/C(=O)Oc3ccccc3C2=O)C(C)(C)c2ccccc21	MEKK3 PB1 HTS 50[inhibitor] (no result: UBC13 inh) | MEKK2wt confirm inactive | MEKK2mut-MEK5 inactive | MEKK3-MEK5 inh inactive
COc1ccc(NC(=S)NC2CC3CCCC(C2)N3C2CC2)cc1 (stereo not given)	MEKK3 PB1 HTS 135 | MEKK2wt confirm inactive | MEKK2mut-MEK5 inactive | MEKK3-MEK5 inh inactive
COC(CNc1ccc([N+](=O)[O-])c(NCC(OC)OC)c1C#N)OC	none
CC(C)(C)n1ncc2c(=O)n(Cc3ccc(Cl)cc3Cl)cnc21	MEKK3 PB1 HTS 2.0[inhibitor], MEKK2 WT-MEK5 2.0[inhibitor] | MEKK2wt confirm inactive | MEKK2mut-MEK5 inactive | MEKK3-MEK5 inh inactive
CCN1C(=O)C(CC(=O)Nc2ccc(OC)cc2)N(CCc2ccc(OC)cc2)C1=S (stereo not given)	none
N#Cc1nc(COc2ccccc2)oc1NCCN1CCOCC1	none
Cc1ccc([N+](=O)[O-])cc1NC(=S)NC(=O)C(C)(C)C	none
Cc1ccc2nc(SC(C(=O)Nc3ccc(F)cc3)c3ccccc3)[nH]c2c1 (stereo not given)	MEKK3 PB1 HTS 153 | MEKK2wt confirm inactive | MEKK2mut-MEK5 inactive | MEKK3-MEK5 inh inactive
Cc1ccc(CNc2ncnc3cc(Cl)ccc23)cc1	none

Screening results deposited in PubChem by several laboratories.
